CYP2C19 act: cytochrome P450 2C19 (human) activation; P33261; recombinant CYP2C19, luciferin-H EGE luminescence; hits give high values; 0 = fully inhibited enzyme, 1 = untreated enzyme; activation factor at 5 µM; 96,000 tested, under 10 active;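 active means activation factor of at least 2 at 5 µM in the primary screen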
CYP2C9 activ: activators of human CYP2C9; P11712; recombinant CYP2C9, luciferin-H conversion, luminescence; hits give high values; factor 1 = untreated enzyme, 0 = blocked; activation factor at 5 µM; 96,000 tested, 1.4% active;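 active means activation factor of 2 or more for CYP2C9 at a 5 µM dose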
Target sequence (P11712 whole entry, looked up): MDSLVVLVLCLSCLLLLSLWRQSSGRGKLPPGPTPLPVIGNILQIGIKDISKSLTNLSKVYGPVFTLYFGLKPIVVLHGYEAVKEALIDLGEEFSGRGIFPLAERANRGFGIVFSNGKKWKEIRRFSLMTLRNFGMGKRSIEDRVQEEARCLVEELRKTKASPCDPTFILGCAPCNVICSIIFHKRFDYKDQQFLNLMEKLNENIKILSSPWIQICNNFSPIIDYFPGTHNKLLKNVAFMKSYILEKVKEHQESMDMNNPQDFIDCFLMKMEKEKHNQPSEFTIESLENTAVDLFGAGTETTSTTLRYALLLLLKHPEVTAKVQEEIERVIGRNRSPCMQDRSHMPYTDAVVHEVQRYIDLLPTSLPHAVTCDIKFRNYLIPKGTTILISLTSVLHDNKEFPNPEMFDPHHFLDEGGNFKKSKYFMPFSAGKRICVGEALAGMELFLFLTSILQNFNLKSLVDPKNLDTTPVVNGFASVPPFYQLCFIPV
PostGolgi yeast: growth inhibition of a yeast mutant, post-Golgi transport screen. post-Golgi transport phenotypic cell assay. inhibition, % at 10 µM. AID 739. 98,000 tested, 0.9% active;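 further: yeast cells grown in 1536-well plates; yeast grown about 18 h at 30C before absorbance read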
CYP2C19 inhib: human CYP2C19 inhibition. inhibition, % at 5 µM. P33261. 96,000 tested, 21% active. CYP2C19 Supersomes, luciferin-H EGE luminescence, 30 min. AID 778;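 active means CYP2C19 inhibition above a set limit at 5 µM in the primary screen, cut at about 50% in these data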
CYP2C9 inh: human CYP2C9 inhibition | P11712 | CYP2C9 Supersomes, luciferin-H conversion, luminescence | inhibition, % at 5 µM | 96,000 tested, 20% active | AID 777;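 active means blocking of liver enzyme CYP2C9 beyond about 50% at 5 µM, limit read from the data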
PostGolgi ctrl: inhibits growth of the yeast control strain | efflux-deficient yeast background strain, growth absorbance A615, 16 h | AID 738 | 98,000 tested, 5% active | inhibition, % at 10 µM
Each line names hits and unclear results; the compound was inactive in the other large screens. A selection: hits, their analogues and other compounds. The true share with any hit is near 32%. Unless noted, no stated cut-off is given here; in the data, active means inhibition above about 30%; inactive means the rest.

COc1ccc(OC(=O)c2ccncc2)cc1	CYP2C19 inhib 77.3, CYP2C9 inh 57.2
Cc1cccc(N(C)c2cc(C)nc3nc(C)nn23)c1	none (no result: CYP2C19 act, CYP2C9 activ, CYP2C19 inhib, CYP2C9 inh)
Cn1c(=O)[nH]c(=O)c2c1nc(Br)n2CC(O)COc1ccccc1 (stereo not given)	none
Cc1nn(-c2ccccc2)c(C)c1NS(=O)(=O)c1ccccc1	CYP2C19 inhib 95.5, CYP2C9 inh 91.0
CCCC(=O)Nc1ccc(NC(=O)CCc2ccccc2)cn1	PostGolgi yeast 30.5
NS(=O)(=O)c1ccc(CCNC(=O)CNC(=O)C2CCCCC2)cc1	none
Cn1c(=O)oc2cc(S(=O)(=O)NCCC(=O)N3CCc4ccccc43)ccc21	none
CCCN(CCC)S(=O)(=O)c1ccc(NC(=O)COc2ccccc2)cc1	CYP2C19 inhib 87, CYP2C9 inh 99
Cc1ccccc1C(O)c1ccncc1 (stereo not given)	CYP2C19 inhib 68, CYP2C9 inh 74
CCCC(=O)Nc1ccc(C(=O)Nc2nc(CC(=O)OCC)cs2)cc1	none
O=C1c2ccsc2SCCN1Cc1c(Cl)cccc1Cl	CYP2C19 inhib 97.1, CYP2C9 inh 88.7
Cc1ccccc1N(C(=O)Cn1nnc2ccccc21)C(C(=O)NCc1ccco1)c1ccncc1 (stereo not given)	none
Cc1cc(Nc2ccc(C)c(C)c2)n2nc(C)nc2n1	CYP2C9 inh 52
CSc1nncn1/N=C/c1ccccc1F	CYP2C9 inh 58 (no result: PostGolgi yeast)
CCOC(=O)CNC(=O)C(NC(=O)C1CCC(C)CC1)C(C)CC (stereo not given)	none
CCCCCC1CC(CC#CCN2CCOCC2)C(=O)O1 (stereo not given)	none (no result: CYP2C19 act, CYP2C9 activ, CYP2C19 inhib, CYP2C9 inh)
Cc1ccc2nc(SCC(=O)Nc3ccc4c(c3)OCCO4)[nH]c2c1	CYP2C9 inh 83
c1cnc2ccc(C(c3nnnn3C3CCCC3)N3CCN4CCCC4C3)cc2c1 (stereo not given)	none
O=C(Nc1nccs1)c1cc2c(s1)CCCCC2	none
Cc1cccc(-n2c(SCCC(=O)O)nnc2-c2cccs2)c1C	none
N#Cc1c(NC(=O)CN2CCCCC2)sc2c1CCC2	none
COc1ccccc1NC(=O)CSc1nnc(CNC(=O)COc2ccc(Cl)cc2)o1	CYP2C9 activ 2.2, CYP2C19 inhib 59.1
O=C(c1cccc(F)c1)N1CCN=C1SCc1cccnc1	CYP2C19 inhib 91, CYP2C9 inh 82
CCC(=O)Nc1ccc(-c2cc(-c3ccccc3)nc(-c3ccc(NC(=O)CC)cc3)n2)cc1	none
O=C(NC(Cc1c[nH]c2ccccc12)C(=O)O)c1ccco1 (stereo not given)	PostGolgi ctrl 30.2
CSc1nsc(/C=C/Nc2ccc(C)cc2)c1C#N	none
Cc1nn(C)c(Oc2cccc(Cl)c2)c1C(=O)Nc1ccc(F)cc1	none
O=C(CC1SC(=NC2CCCCC2)NC1=O)Nc1ccccc1 (stereo not given)	none (no result: CYP2C19 act, CYP2C9 activ, CYP2C19 inhib, CYP2C9 inh)
FC(F)(F)c1cnc(-n2cc[nH]c2=S)c(Cl)c1	none
CCOC(=O)N1CCC(N2C(=O)c3ccccc3C2Nc2c(C)cccc2C)CC1 (stereo not given)	CYP2C19 inhib 95.3, CYP2C9 inh 94.3
COCCNC(=O)CSc1nc2cc3c(cc2c(=O)n1Cc1ccco1)OCO3	CYP2C19 inhib 93.3, CYP2C9 inh 53.3
COc1ccccc1S(=O)(=O)Cc1ccc(C(=O)NCc2cccnc2)o1	none
CC(/C=C1\SC(=S)N(NC(=O)c2ccc(C)cc2)C1=O)=C\c1ccccc1	CYP2C9 inh 61
Cc1cc(Nc2ccc(F)cc2Cl)n2nc(C)nc2n1	PostGolgi ctrl 32
N=C1C(c2nc3ccccc3c(=O)[nH]2)=C(O)CN1c1ccccc1	CYP2C9 activ 2.2
COC(=O)c1nn2c(C(F)(F)F)cc(-c3ccc(Br)o3)nc2c1Br	none (no result: PostGolgi yeast, PostGolgi ctrl)
CCCc1nc2ccccc2c(=O)n1/N=C/c1c(C)[nH]n(-c2ccc(C)cc2)c1=O	CYP2C9 inh 67.4
CCOc1ccc(C(O)c2nccn2Cc2ccccc2)cc1 (stereo not given)	CYP2C19 inhib 80
CCOC(=O)C1CCN(C(=O)COc2ccc(Cl)cc2C)CC1	CYP2C19 inhib 83
Cc1cc(C)c(C)c(OCc2nc(-c3cccnc3)no2)c1	CYP2C19 inhib 68.3
C=CCNc1nc(-c2ccccc2)c(C(=O)OCC)cc1C#N	none
Cc1cccc(OCCSc2nnc(-c3ccoc3C)n2C)c1	CYP2C19 inhib 98, CYP2C9 inh 58
COc1ccc(OC)c(CCNC(=O)CS(=O)(=O)Cc2nc(-c3ccc(C)cc3)oc2C)c1	CYP2C19 inhib 53.7, CYP2C9 inh 66.0
Cc1cccc(C(=O)NNC(=O)c2ccc(Cl)cc2)c1O	CYP2C9 activ 2.9, CYP2C19 inhib 50.3
CCOC(=O)Cc1csc(SC(C)C(=O)Nc2ccc(NC(C)=O)cc2)n1 (stereo not given)	CYP2C19 inhib 68.5, CYP2C9 inh 90.7
COCCn1c(=O)[nH]c2cc(C(=O)NCCc3ccc(OC)c(OC)c3)ccc2c1=O	PostGolgi ctrl 34.0
Cc1ccc(C(=O)Nc2cccc(C(=O)NCc3ccco3)c2)cc1	CYP2C9 inh 83
CN(C(=O)CSC1=Nc2ccccc2C2=NC(c3ccccc3)C(=O)N12)C1CCCCC1 (stereo not given)	none
COc1ccc2c(c1)c1ncn(CCN3CCNCC3)c(=O)c1n2C	none
CC1Cc2ccccc2N1C(=O)CSc1nc2cc3c(cc2cc1C#N)OCO3 (stereo not given)	none
CC(=O)OC(C(=O)NCc1ccc(F)cc1)c1ccccn1 (stereo not given)	none
O=C(CSc1nnc(Cc2ccccc2)n1-c1ccc(Cl)cc1)N1CCOCC1	none
O=C(COc1ccccc1Cl)NC(=S)N1CCc2ccccc21	none
COCCSc1ccccc1C(=O)NCc1ccc(S(N)(=O)=O)cc1	none
O=C(OC(C(=O)NCC1CCCO1)c1ccccc1F)c1ccco1 (stereo not given)	none
O=C(CSc1nc2ccccc2[nH]1)Nc1cc(C(F)(F)F)ccc1N1CCOCC1	CYP2C19 inhib 99.1, CYP2C9 inh 99.2
COc1cc2c(cc1NC(=O)c1cc(-c3cccnc3)nc3ccc(C)cc13)oc1ccccc12	CYP2C9 inh 75
CCCNC(=O)NC(=O)CSc1ccc2c(c1)OCCO2	CYP2C19 inhib 76
COc1ccc(OCc2ccc(C(=O)NN)cc2)cc1	CYP2C19 inhib 92.1, CYP2C9 inh 69.3
CN(C(=O)COc1ccccc1)c1nnc(-c2cccnc2)s1	none
CN(C)c1ccc(CN(C(=O)COc2ccccc2)C2CCS(=O)(=O)C2)cc1 (stereo not given)	none
Cc1cccc(CCNC(=O)C2CCN(S(=O)(=O)c3c(C)noc3C)CC2)c1	none
Cc1cccc(Nc2ccccc2C(=O)OCC(=O)N2CCOCC2)c1C	PostGolgi ctrl 35 (no result: CYP2C19 act, CYP2C9 activ, CYP2C19 inhib, CYP2C9 inh)
CCCC(=O)Nc1ccc(C#Cc2ccccc2)cc1	none
CCc1nnc(NC(=O)c2cc3ccccc3oc2=O)s1	none
Cc1ccc(NC2=NC3(CCCCC3)N=C(N)N2)c(C)c1	none
COc1ccc(S(=O)(=O)NNC(=O)c2csc(-n3nc(C)cc3C(F)(F)F)n2)cc1	none
CC(C)OC(=O)CN1CCN(S(=O)(=O)c2cc(Cl)ccc2Cl)CC1	CYP2C9 activ 2.1, CYP2C19 inhib 83
O=C(NCCNC(=O)C(c1ccccc1)c1ccccc1)c1ccco1	CYP2C19 inhib 66, CYP2C9 inh 51
CCN1C(=O)C2(/C(=C(\O)c3ccc4c(c3)OCCO4)C(=O)C(=O)N2CCCOC)c2ccccc21 (stereo not given)	none

Screens as filed in PubChem BioAssay.
